Hit rate of the full screen: of about 2,100 compounds, about 760 (36%) were called active. Only a sample is shown. Values without a mark were called inactive.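 The calls were made as follows: active = thallium-flux fluorescence traces judged by eye to show enhanced or reduced glutamate response, manual score 1 or -1, so both directions (some results past the limit were not filed as active); inactive = the rest, including fluorescent or raised-baseline compounds.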

The assay can be described thus: thallium influx changes without GIRK channels – cell-based, HEK-293 rmGlu8, no GIRK, thallium flux, counter-screen for GIRK activator project, confirmation (AID 623868).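 Also: extra codes mark interference with 3 for fluorescent and 4 for baseline rise.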 The conditions noted are these: thallium flux fluorescence, at 10 µM, actives lie on both sides, codes: 1 enhancer, -1 blocker, 0 none, thallium stimulus containing EC20 glutamate. In general terms: The purpose of a counterscreen is to sort out artefacts and off-target activity.
Turning to `COC(=O)c1nc(NC(C)=O)n[nH]1`, the manual score was 0. With `CCCCn1c(O)c(N=Nc2ccccn2)c2ccccc21` the figure was 1 (active). For `CN(C)CCNC(=O)c1ccc2c(c1)N(Cc1ccc(F)cc1)CCS2` the value was 0; for `O=C(NNS(=O)(=O)c1ccccc1F)c1cccc(S(=O)(=O)N2CCOCC2)c1`, 0.

For `CCCCc1cc(=O)oc2cc(C)cc(O)c12`, the manual score is -0.5. With `O=C(COc1ccccc1)NC(=S)N1CCc2ccccc21` the figure was 1 (active); with `O=C(Nc1nnc(-c2ccc3c(c2)CCCC3)o1)c1ccccc1Cl`, 1 (active); with `COc1ccccc1NC(=S)NCCc1ccc(Cl)cc1`, 0.

As to `COc1ccc(/C=N/n2c(SC)nnc2-c2ccccc2)c(OC)c1OC`, the manual score is -1 (active).

Regarding `COC(=O)Nc1nc(C)c(C(=O)N(C)C)s1`, the manual score is 0. For `COc1ccc(CNC(=O)C(C#N)c2nc3ccccc3nc2N2CCCC2)cc1` (configuration not stated) the value was 3; for `COC(=O)c1sc(NC(=S)NC(=O)c2ccccc2Cl)nc1C`, 1 (active); for `CCOC(=O)CSc1cccc2cccnc12`, 1 (active). For `S=c1[nH]nc(-c2ccc(Br)o2)n1Cc1ccccc1` the value was 1 (active). With `Clc1ccc(/C=N/Nc2nc(Cl)nc3ccccc23)cc1` the figure was 0.

For the molecule `CN(C(=S)NC(=O)CCCOc1ccc(Cl)cc1Cl)c1ccccc1`, the manual score is 1 (active). For `COc1ccccc1N(C)S(=O)(=O)c1ccc(C(=O)N(CC(N)=O)C(C)C)cc1` the value was 0; for `CCOc1ccc(N2C(=O)c3ccccc3C2O)cc1` (configuration not stated), 0; for `CCOC(=O)c1sc(NC(=S)NC(=O)c2ccco2)nc1C`, 1 (active). Turning to `C=CCN(CC=C)C(=S)NC(=O)c1ccc(OC)c(Br)c1`, the manual score was 1 (active). With `COc1ccc(C(=O)Nc2ccc(Oc3ncnc4sc(-c5ccccc5)cc34)cc2)cc1OC` the figure was 0; with `CN(C)S(=O)(=O)c1cc(NC(=O)COC(=O)c2ccc3c(c2)OCO3)ccc1Cl`, 0; with `COc1ccc(-c2nnc(NC(=O)c3ccc(F)cc3)o2)cc1`, 1 (active). With `CCN(CC)CC(O)COc1ccccc1C(=O)CCc1ccccc1` (configuration not stated) the figure was 0. For `COc1cccc(C(=O)NC(=S)N2CCN(c3ccc(C(F)(F)F)cc3[N+](=O)[O-])CC2)c1` the value was 1 (active). For the molecule `CCOc1ccc(NC(=O)Nc2cc(C)ccc2OC)cc1`, the manual score was 0. For `CC12CCC(C(=O)N3CCCc4ccccc43)(CC1=O)C2(C)C` (configuration not stated) the value was 0; for `CC(Oc1ccc(Cl)cc1)C(=O)NNC(=S)NC(=O)c1ccco1` (configuration not stated), 1 (active); for `CC1CN(S(=O)(=O)c2ccc(C(=O)Nc3nnc(-c4ccc5c(c4)CCCC5)o3)cc2)CC(C)O1` (configuration not stated), 1 (active). In the case of `Cc1ccc(N2CC(C(=O)Oc3cccc(N4C(=O)CCC4=O)c3)CC2=O)cc1` (configuration not stated), the manual score is 0. Turning to `O=C(Nc1nnc(-c2ccc3c(c2)CCCC3)o1)c1ccccc1`, the manual score is 1 (active). For `CCn1c(CCNC(=O)c2cccs2)nnc1SCC(=O)Nc1ccc(Cl)cc1` the value was 0; for `C/C(CC(=O)NC(C)C)=N\NC(=O)COc1cc(C)c(Br)cc1Br`, 0; for `Cc1ccc(NC(=O)CSC(N)=O)cc1Cl`, 0. On to `CC1CCN(c2ccccc2NC(=S)NC(=O)c2cccs2)CC1`, for which the manual score was 1 (active). With `CC1CC(C)CN(Cc2nc(N)nc(Nc3ccc4ccccc4c3)n2)C1` (configuration not stated) the figure was 0; with `COc1ccc(C(=S)Nc2ccc(N(C)C)cc2)cc1`, 0; with `S=c1[nH]nc(CSCc2ccc(Cl)cc2Cl)n1-c1ccccc1`, 0. Turning to `O=C(NNc1ccccc1Br)C(=O)n1ccc2ccccc21`, the manual score was 1 (active). For `COc1cc(OC)cc(C(=O)NC(=S)NCCc2ccccc2)c1` the value was 0; for `COCCN=c1scc(-c2cccs2)n1/N=C/c1ccc(O)c(O)c1O`, 0; for `S=C(NN=C(C1CC1)C1CC1)Nc1ccccc1`, 0. For `O=C(/C=C/c1cccs1)NC(=S)NNC(=O)Cc1cccs1` the value was 1 (active); for `Cc1nc(C)c(C(=O)Nc2ccc(Oc3ccccc3)cc2)o1`, 0; for `O=C(CSc1nnc(-c2cccnc2)o1)OC1CCCCC1`, -0.5. For `CCOc1ccc(NC(=O)NC23CC4CC(CC(C4)C2)C3)cc1` the value was 0; for `CCn1c2ccccc2c2cc(/C=N/n3cn[nH]c3=S)ccc21`, 1 (active). Take `CC(CCc1ccccc1)NC(=O)N1CCOCC1` (configuration not stated): the manual score was 0.

As for `C/C(=N/NC(=S)Nc1ccccc1)c1ccc2c(c1)OCO2`, the manual score is 1 (active).

For `CN=C1S/C(=C\c2cc(C)n(-c3ccccc3F)c2C)C(=O)N1C`, the manual score was 0. As for `Cc1nnc(NC(=O)CCSc2ccccc2)s1`, the manual score was 0. For `COc1ccc(-c2nnc(Nc3nc4c(OC)cccc4s3)o2)cc1`, the manual score is 1 (active).

Take `COc1cccc(NC(=O)CC2COc3ccccc3O2)c1` (configuration not stated): the manual score was 0. With `CC(=O)c1c(C)[nH]c(C(=O)CSc2ncnc3sc(-c4ccccc4)cc23)c1C`, the manual score is 1 (active). For `O=c1c2cc(Br)ccc2nc(-c2cccc(C(F)(F)F)c2)n1O` the value was 1 (active). Take `COc1ccccc1C(c1nnnn1CCc1ccccc1)N1CCCCCC1` (configuration not stated): the manual score is 0.

Regarding `O=C(NC(=S)N1CCN(c2ccc(Cl)cc2[N+](=O)[O-])CC1)c1cccs1`, the manual score is 1 (active). `CCCn1c(SCc2nc3sc(C)c(C)c3c(=O)[nH]2)nc2ccccc2c1=O`: the manual score is 1 (active). With `Cc1ccc(CN2C3=NCCCN3c3ccccc32)cc1` the figure was 0; with `CC(NC(=O)c1ccccc1NC(=O)CSc1nnnn1C)c1ccccc1` (configuration not stated), 0. With `CC(C)(C)c1csc(NC(=O)c2ccc3nccnc3c2)n1` the figure was 0; with `CCc1ccc(CNCCNCC(C)O)cc1` (configuration not stated), 0; with `COc1ccc(C2c3ccc4ccccc4c3Oc3ncn(CCN4CCOCC4)c(=N)c32)cc1` (configuration not stated), 0. For `CC(C)NC(=O)c1nc2ccccc2s1` the value was 0.

In the case of `COc1ccccc1NC(=O)c1ccc(S(=O)(=O)N2CCCC2)cc1`, the manual score is 0.

Take `CCOC(=O)C1=C(CC)Nc2ccccc2N=C1NC(=O)Nc1ccc(Cl)c(Cl)c1`: the manual score is 0. For `Cc1cc(C(=O)N2CCN(CCc3ccccc3)CC2)no1` the value was 0; for `CCn1c(SCC(N)=O)nc2sc3c(c2c1=O)CCCC3`, 1 (active); for `O=C(CSc1nc(-c2ccccc2)cc(C(F)(F)F)n1)NCCN1CCOCC1`, 0.

As to `Cc1nc2ccccn2c1-c1csc(NCc2ccco2)n1`, the manual score is -0.5. For `CCN(CC)c1cnn(C/C(=N\OC)c2ccc(Cl)cc2)c(=O)c1Br` the value was -1 (active). With `O=C(Nc1nc(=O)c2ccccc2s1)c1ccccc1` the figure was 1 (active); with `Cc1cccc(OCC(O)Cn2c(=N)n(CCN3CCCCC3)c3ccccc32)c1` (configuration not stated), 0. Consider `NC(=O)CSc1ncnc2c1cnn2Cc1ccccc1`, for which the manual score was 0. With `CSC1=N/C(=C\c2ccc(Br)o2)C(=O)S1` the figure was 0; with `O=C(NC(=S)Nc1ccccc1)c1csnn1`, 1 (active); with `O=C(c1ccccc1CCc1ccccc1)N1CCN(c2ccccn2)CC1`, 0.

Consider `Cn1c(-c2sc3ccccc3c2Cl)n[nH]c1=S`, for which the manual score is 1 (active). With `COC(=O)c1c(NS(=O)(=O)c2ccc(C)cc2)sc2c1CCC(C)C2` (configuration not stated) the figure was 1 (active); with `Cn1c(=O)c(NCCO)c2c3c(cccc31)C(=O)c1ccccc1-2`, 3.

Consider `CC(C)(C)CC(=O)Nc1ccc(C(N)=O)cc1`, for which the manual score was 0. For the molecule `CCOc1cc(N2CCOCC2)c(OCC)cc1NC(=O)COC(=O)CCc1c[nH]c2ccccc12`, the manual score was 0. As for `CCOC(=O)c1ccc(CNCc2ccc(Br)cc2)cc1`, the manual score is 0. In the case of `CC(=O)c1cccc(NC(=S)NC(=O)c2cccc(C)c2)c1`, the manual score was 0.5. On to `Cc1conc1NC(c1cccs1)c1ccc2cccnc2c1O` (configuration not stated), for which the manual score is 0.5. With `CN(C)CCCNC(=O)c1ccc(-c2nc(-c3ccc(Cl)cc3)cs2)cc1` the figure was 0; with `O=C1N=C(c2ccccc2)S/C1=C\c1cccs1`, 3; with `CSc1nc(Sc2ccccc2)c2ccccc2n1`, 0. For `CCCCCC(=O)NC(=S)NNC(=O)c1ccc([N+](=O)[O-])cc1` the value was 1 (active); for `CCN1C(=O)/C(=C/c2ccc(C)s2)NC1=S`, 0.5. For `COc1cccc(-c2cc(C(=O)NC3CCCC3)no2)c1` the value was 0; for `CN(Cc1ccccc1)C(=S)NC(=O)C1CCCCC1`, 1 (active); for `O=C(CN1CCOCC1)Nc1ccc(C2CCCCC2)cc1`, 0.

Turning to `CC1(C)Cc2ccccc2C(/C(=N\Nc2cccc(Cl)c2)C(N)=O)=N1`, the manual score was 0. With `COc1ccccc1C(=O)NNC(=S)NC(=O)c1sc2ccccc2c1Cl` the figure was 1 (active); with `N#CC(c1cccc(Cl)c1)c1ccc2c(C(F)(F)F)cc(C(F)(F)F)nc2n1` (configuration not stated), 0; with `COc1ccc(-c2nn(-c3ccccc3)cc2/C=N/n2cnnc2)cc1OC`, 0. With `Cc1noc(C)c1CSc1nc2ccccc2c(=O)n1-c1ccc(F)cc1F` the figure was 0; with `COC(=O)[C@H]1CCCN1C(=O)Nc1cccc(Oc2c(F)c(F)c(F)c(F)c2F)c1`, 0; with `O=[n+]1c2c(n([O-])c3cc(F)c(N4CCCC4)cc31)CCCC2`, 3. Regarding `O=C1CC(c2ccncc2)c2cc3c(cc2N1)OCCO3` (configuration not stated), the manual score was 0. For the molecule `Cc1ccc(-c2n[nH]c(=S)n2/N=C/c2cccs2)cc1`, the manual score is 1 (active). With `CCOC(=O)c1ccc(NC(=S)NC2CCCC2)cc1` the figure was 0; with `CCOc1ccc(C2=NNC(c3cccs3)=Nc3ccc(OC)cc32)cc1`, 0. For `Cc1ccc(C2c3c(oc4ccc(Cl)cc4c3=O)C(=O)N2CCCN2CCOCC2)o1` (configuration not stated) the value was 1 (active); for `COC(=O)Nc1nnc(Cc2ccc(Cl)cc2)s1`, 0. On to `COc1cccc(NC(=O)CSc2nc(N)cc(N)n2)c1`, for which the manual score was 0.
